# CYP2C9 act = human CYP2C9 activators, primary screen, biochemical, luminescence. Cytochrome P450 2C9 (Homo sapiens), P11712. recombinant CYP2C9, luciferin-H conversion; stronger effect = higher value; factor 1 = untreated enzyme, 0 = blocked. activation factor at 5 µM. 96,000 tested, 1.4% active. AID 1024, 2008;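 active means activation factor of 2 or more for CYP2C9 at a 5 µM dose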;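 further: 0 = sulfaphenazole-blocked wells and 1 = vehicle-only wells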
# CYP2C19 inh = blockers of cytochrome P450 2C19 activity – biochemical, luminescence, ADME assay, primary screen; P33261; CYP2C19 Supersomes, luciferin-H EGE luminescence, 30 min; inhibition, % at 5 µM; 96,000 tested, 21% active;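 active means CYP2C19 inhibition above a set limit at 5 µM in the primary screen, cut at about 50% in these data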;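 further: plate controls were negative control wells for no effect and 2.5 mM tranylcypromine positive control for full effect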
# Target sequence (P33261 whole entry, looked up): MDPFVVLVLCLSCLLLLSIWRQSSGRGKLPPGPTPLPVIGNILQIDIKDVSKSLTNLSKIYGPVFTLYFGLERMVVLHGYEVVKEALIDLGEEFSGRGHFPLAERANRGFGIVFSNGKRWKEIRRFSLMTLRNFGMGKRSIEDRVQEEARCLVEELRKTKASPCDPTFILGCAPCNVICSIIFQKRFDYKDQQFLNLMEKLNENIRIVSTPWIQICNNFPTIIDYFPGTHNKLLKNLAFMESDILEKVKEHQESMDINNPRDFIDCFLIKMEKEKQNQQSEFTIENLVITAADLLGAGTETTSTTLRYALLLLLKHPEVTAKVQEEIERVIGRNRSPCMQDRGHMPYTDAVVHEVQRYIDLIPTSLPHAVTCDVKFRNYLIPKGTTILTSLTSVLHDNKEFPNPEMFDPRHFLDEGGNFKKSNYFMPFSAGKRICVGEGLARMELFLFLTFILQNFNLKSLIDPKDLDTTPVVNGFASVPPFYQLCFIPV
# CYP2C9 inh = blockers of cytochrome P450 2C9 activity – biochemical, luminescence, ADME assay, primary screen; P11712; CYP2C9 Supersomes, luciferin-H conversion; inhibition, % at 5 µM; 96,000 tested, 20% active; AID 777, 2007;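 active means blocking of liver enzyme CYP2C9 beyond about 50% at 5 µM, limit read from the data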
# PLAP activator = PLAP enzyme activators, biochemical, luminescence, HTS; Alkaline phosphatase, placental type (Homo sapiens), P05187; purified PLAP enzyme, luminescent substrate read-out; stronger effect = higher value; activation fold at 20 µM; 96,000 tested, 1.2% active; in the data active means activation fold above about 2
# CYP2C19 activ = human CYP2C19 activators, primary screen, biochemical, luminescence | Cytochrome P450 2C19 (Homo sapiens), P33261 | recombinant CYP2C19, luciferin-H EGE luminescence; stronger effect = higher value; 0 = fully inhibited enzyme, 1 = untreated enzyme | activation factor at 5 µM | 96,000 tested, under 10 active;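 active means activation factor of at least 2 at 5 µM in the primary screen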;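 further: 0 = wells with 2.5 mM tranylcypromine and 1 = vehicle-only wells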
# An asterisk follows results filed as active. In the library only some 31% were active in any assay of this set; here they are far more common.
SMILES,CYP2C9 act,CYP2C19 inh,CYP2C9 inh,PLAP activator,CYP2C19 activ
COc1ccc(Cn2c(=O)sc3ccccc32)cc1,0.3,50.5*,68.4*,0.9,0.5
COc1ccccc1N1C(=O)c2ccccc2NC1c1ccncc1 (centres undefined),0.4,39.3,55.8*,1,0.6
CCCCCC(=O)N/N=C(\C)c1ccccn1,0.9,57.1*,8.9,2.4*,0.4
Cc1ccc(-n2ncc3c(=O)n(CC#N)cnc32)cc1,1,9.7,1.3,0.7,0.9
COc1ccccc1N1CCN(C(=O)c2ccncc2)CC1,0.1,100.4*,86.3*,1.3,0
O=C(OCc1cc2ccccc2[nH]c1=O)C1CCCCC1,0,88.7*,95.7*,1,0.1
CN(CCc1ccccn1)Cc1ccc(Cl)cc1Cl,1,67.9*,1.9,1.2,0.3
O=C(c1ccc2c(c1)OCCO2)C1CCN(C(=O)c2ccc(F)c(F)c2)CC1,0.5,75.3*,47.0,1.6,0.2
Cc1ccc(C)c(C(=O)CSc2n[nH]c(-c3ccncc3)n2)c1,0,98.3*,99.4*,1,0
COc1ccccc1CNC(=O)COc1ccccc1OC,3.4*,97.2*,-240.8,0.8,0
COc1ccc(C)cc1NC(=O)COC(=O)C1CC1,1.3,-13.6,-31.0,0.8,1.1
Cc1ccc2nc(-c3cccc(NC(=O)c4ccc5c(c4)OCCO5)c3)oc2c1,0.1,64.3*,86.7*,1.4,0.4
CCOC(=O)N1CCN(C(=O)c2ccccc2NC(=O)COc2ccccc2C)CC1,0.4,65.3*,56.4*,1.2,0.3
Cc1nc2nc(CSc3ccc(Cl)cc3)cc(=O)n2[nH]1,0.4,-6.8,55.0*,1,1.1
COCCn1c(Sc2ccccc2)nc2c1c(=O)[nH]c(=O)n2C,1,-7.0,3.9,0.9,1.1
CC(=O)C1=C(C)NC(SCC(=O)c2ccc(Cl)cc2)=C(C#N)C1CC(C)C (centres undefined),0,99.1*,95.2*,1.2,0
Cc1ccc(S(=O)(=O)NC(=NCC(=O)O)c2ccc(F)cc2)cc1,1,-14.6,-4.8,1.1,1.1
Cc1cc(C)nc(NC(=O)c2cccc(Cl)c2)n1,1,5.3,2.0,0.9,0.9
CN=C1SC(CC(=O)Nc2ccc(N3CCOCC3)cc2)C(=O)N1C (centres undefined),1.2,-12.6,-20.4,1,1.1
O=C(O)C1CCN(C(=O)COc2ccc3c4c(c(=O)oc3c2)CCC4)CC1,1.1,8.1,-5.3,1.4,0.9
O=S(=O)(NC1=NCCCCCC1)c1cccs1,1.2,15.1,-22.2,0.8,0.8
CCCN1CCC(NC(=O)Nc2ccc(F)cc2F)CC1,1.1,-8.8,-5.6,1,1.1
COc1cc2c(cc1OC)CN(CC(=O)Nc1ccccc1C#N)CC2,0.4,54.6*,60.3*,1.5,0.5
Cn1ccnc1SCC(=O)NC12CC3CC(CC(C3)C1)C2,0.9,92.2*,5.3,0.9,0.1
CCn1cc(C(=O)NCc2ccco2)c(=O)c2cc(S(=O)(=O)N3CCc4ccccc4C3)ccc21,0.2,36.5,78.5*,1.5,0.6
SMILES,CYP2C9 act,CYP2C19 inh,CYP2C9 inh,PLAP activator,CYP2C19 activ
COC(=O)c1ccc(CSc2ncnc3sc(C)c(C)c23)o1,0.9,20.0,6.2,0.7,0.8
COc1ccc(CCSc2nnc(C3CCCCC3)n2N)cc1,0.5,57.5*,51.9*,1.2,0.4
COc1ccc(CCNC(=O)c2ccc(Cl)cc2Cl)cc1,0.9,88.6*,6.1,0.8,0.1
O=C(NCCc1cccs1)C1CC(c2ccccc2[N+](=O)[O-])=NO1 (centres undefined),1.2,29.9,-16.3,0.8,0.7
N#CCCN(C1CCCCC1)S(=O)(=O)CCOc1ccccc1,0.7,36.2,25.8,0.8,0.6
Cc1cc(C)n(C(=O)CNC(=O)CCc2ccccc2)n1,1.9,8.7,-86.7,1.1,0.9
O=C(CCNc1cccc(Cl)c1)c1cccs1,0.9,36.1,13.4,1.2,0.6
CCOC(=O)CSc1nnc(NCC(=O)OC(C)C)c(=O)[nH]1,1.2,-13.4,-20.8,1,1.1
COc1ccc(NC(=O)c2cccnc2C(=O)O)c(OC)c1,1,-12.3,-3.9,1,1.1
COCCCn1c(Cc2csc(Nc3ccc(F)cc3)n2)nnc1SCC(N)=O,0.8,1.0,21.2,0.9,1
CCCCCOc1ccccc1C(=O)NCCC(=O)O,0.5,34.4,48.8,1.1,0.7
CCOC(=O)N1CCN(S(=O)(=O)c2c(C)[nH]c(=O)[nH]c2=O)CC1,1.4,20.3,-39.0,0.9,0.8
CC(=O)N1N=C(c2ccc(C)cc2)OC1c1ccc(C(C)C)cc1 (centres undefined),0.9,22.6,10.0,1.1,0.8
CCOC(=O)C1=C(O)c2ccccc2C(=O)/C1=C\c1ccc(CC)cc1,0,89.3*,96.6*,0.8,0.1
O=C(Nc1ccc2c3c(cccc13)CC2)c1ccc(Br)o1,1.4,-3.1,-35.6,0.7,1
CCOc1cc(CNCc2ccncc2)cc(Br)c1OCc1ccc(F)cc1,0.1,80.5*,91.0*,1.6,0.2
Cc1nc(-c2ccccn2)sc1C(=O)Nc1ccc(Cl)c(Cl)c1,0.6,10.3,41.3,0.9,0.9
CCc1nc2ccc(C(=O)NCc3ccco3)cc2nc1CC,1.1,6.7,-14.2,0.9,0.9
Cc1onc(-c2ccccc2)c1C(=O)N1CCCSC1=Nc1ccccc1,0.4,98.5*,61.3*,1.4,0
CCn1c(=N)c(C(=O)OC)cc2c(=O)n3ccccc3nc21,1.2,62.9*,-17.8,1.1,0.4
CC(C)(C)NS(=O)(=O)c1ccc(NS(=O)(=O)c2ccc(F)cc2)cc1,0.1,37.6,92.9*,1.2,0.6
O=C1c2ccccc2CN1CCNS(=O)(=O)c1ccc(Cl)cc1,1,39.7,-3.2,0.8,0.6
CCOC(=O)C(CCCOc1ccc(C(C)CC)cc1)C(=O)OCC (centres undefined),0.3,28.3,71.3*,1.2,0.7
Cn1c2c(c(=O)n(C)c1=O)C(c1ccc(Br)cc1)Nc1ccccc1O2 (centres undefined),0.3,55.5*,65.2*,1.2,0.4
CCCCN1C2CCCC1CC(NC(=O)c1ccc(OC)c(OC)c1)C2 (centres undefined),0.9,1.4,8.6,0.9,1
Cc1cc(Cl)ccc1NC(=S)NCc1cccs1,0.4,97.4*,63.1*,0.7,0
